The whole screen tested about 48,000 compounds, of which about 13,000 (27%) showed an effect of 50% or more. Some of the results follow.
Tested on: Wolbachia pipientis
Assay: Anti-Wolbachia Cell-Based Screen
Format: functional
Parameters: scale not given: in the data most compounds retested in dose-response had high values
Conditions: 5 µM

Compared with `CCS(=O)(=O)CC(=O)Nc1ccc2oc(C3CC3)nc2c1`, `Cc1ccc2oc(=O)n(CCC(=O)N3CCCC4(CNC(=O)O4)C3)c2c1` (stereo not given) is higher in “Percent Effect” value: -4.895% for the first, -2.854% for the second.

Compared with `c1cn(CC2CCOCC2)c(-c2cc(CN3CCCC3)cs2)n1`, `Brc1cc2c(cc1CN1CCC(N3CCCCC3)CC1)OCCO2` is lower in “Percent Effect” value: 5.864% for the first, -3.138% for the second.

Compared with `CC(CCO)Nc1cccc(C(F)(F)F)n1` (stereo not given), `CCn1nc(CC(C)C)cc1C(=O)NCC(F)(F)F` is higher in “Percent Effect” value: -9.729% for the first, 127.5% for the second.

Going from `CCn1nc(CC(C)C)cc1C(=O)NCCCOC` to `CCn1nc(CC(C)C)cc1C(=O)NCCS(=O)(=O)N(C)C`, the “Percent Effect” value rises from -13.1% to 162.2%.

Going from `CCn1nc(CC(C)C)cc1C(=O)N1CC[C@@H](O)C1` to `CCn1nc(CC(C)C)cc1C(=O)N1CCCC(C#N)C1` (stereo not given), the “Percent Effect” value falls from -2.224% to -3.007%.

Going from `CCN(CC)C1CCN(C(=O)c2cc(CC(C)C)nn2CC)C1` (stereo not given) to `CCC(CNC(=O)c1cc(CC(C)C)nn1C)N(C)CC` (stereo not given), the “Percent Effect” value falls from 33.04% to -16.5%.

First: CCn1ccc(C(=O)NCCCN2CCOCC2)n1
Second: CCn1nc(CC(C)C)cc1C(=O)NCCCN1CCOCC1
The “Percent Effect” value of the first is lower: -2.896% for the first, 125.1% for the second.

First: CCn1nc(CC(C)C)cc1C(=O)NCCn1cccc1
Second: CCn1nc(CC(C)C)cc1C(=O)NCc1c(C)cc(C)nc1OC
The “Percent Effect” value of the first is lower: -13.46% for the first, 140.7% for the second.

Compared with `COc1nc(C)cc(C)c1CNC(=O)N(C)Cc1cnn(C)c1`, `COc1ccc(CNC(=O)Nc2ccc(=O)n(C)c2)cc1` is higher in “Percent Effect” value: -3.346% for the first, -2.437% for the second.

Compared with `CN(CCn1cnnc1)C(=O)c1ccnc(OC2CCC2)c1`, `COc1cc(CCC(=O)N2CCC(c3cnccn3)CC2)on1` is higher in “Percent Effect” value: -7.369% for the first, 147.9% for the second.

Going from `Cc1noc(C2CCN(C(=O)CCc3nccs3)CC2)n1` to `COc1cc(CCC(=O)N2CCC(c3cncc(C)n3)CC2)on1`, the “Percent Effect” value rises from 4.096% to 141.8%.

First: COc1cc(C)nc(N2CCN(C(=O)CCc3ccco3)CC2)n1
Second: COc1cc(C)nc(N2CCN(C(=O)CCc3ccncc3)CC2)n1
The “Percent Effect” value of the first is higher: 12.06% for the first, -15.67% for the second.

Going from `COc1cccc(OCC2CCCN(C(=O)CCc3cc(O)no3)C2)c1` (stereo not given) to `COCC(=O)N1CCC2(CC1)CCn1c(-c3cccc(OC)c3)cnc12`, the “Percent Effect” value falls from -4.281% to -17.52%.

Compared with `CCc1ccccc1C(=O)NS(=O)(=O)CCCC#N`, `CCCNC(=O)c1cc(-c2ccn(C(C)C)n2)n2ccccc12` is lower in “Percent Effect” value: -10.54% for the first, -14.06% for the second.

First: Cc1n[nH]c(CCC(=O)N2CCOC(Cc3ccc(F)cc3)C2)c1C (stereo not given)
Second: COCCN1CCO[C@@H]2CN(C(=O)Cc3ccc(F)cc3)CC[C@@H]2C1.O=C(O)C(F)(F)F
The “Percent Effect” value of the first is higher: 14.83% for the first, 12.24% for the second.

First: O=C(NC1(C(=O)NCC2CC2)CCCC1)C1Cc2cc(F)ccc2O1 (stereo not given)
Second: O=C(NC1CCCCC1)C1CCCN(C(=O)Nc2ccccn2)C1 (stereo not given)
The “Percent Effect” value of the first is lower: -11.6% for the first, 6.063% for the second.

Going from `Cc1cc(CN2C[C@@H](C)[C@@]3(CCN(C)C3=O)C2)oc1C.O=C(O)C(F)(F)F` to `C[C@H]1CN(C(=O)c2ccoc2)C[C@@]12CCN(CCN(C)C)C2=O.O=C(O)C(F)(F)F`, the “Percent Effect” value rises from 2.821% to 113.7%.

First: Cc1ccc(OC2(C(=O)O)CCN(C(=O)c3ccccc3F)CC2)cn1
Second: C[C@@H]1CN(C(=O)c2ccccc2F)C[C@]12CCN(CCN(C)C)C2=O
The “Percent Effect” value of the first is lower: -3.687% for the first, 90.27% for the second.

Going from `CC1N(C)C(=O)COC12CCN(C(=O)Cc1ccsc1)CC2` (stereo not given) to `C[C@@H]1CN(C(=O)Cc2ccsc2)C[C@]12CCN(CCN(C)C)C2=O`, the “Percent Effect” value rises from 1.71% to 171.4%.

First: CN(C)CCN1CCO[C@@H]2CN(C(=O)Cc3ccsc3)CC[C@@H]2C1
Second: COCCN1CCO[C@@H]2CN(C(=O)Cc3ccccc3)CC[C@@H]2C1.O=C(O)C(F)(F)F
The “Percent Effect” value of the first is higher: 102.6% for the first, 12.5% for the second.

Compared with `COCC1CN(C(=O)Cc2ccsc2)Cc2c1cnn2C` (stereo not given), `CN(C)C(=O)COCc1nnc2n1CCN(Cc1ccsc1)C2.O=C(O)C(F)(F)F` is higher in “Percent Effect” value: -19.19% for the first, 3.675% for the second.

Compared with `CN(C)CCN1CC(C(=O)N2CCC(c3cccc(O)c3)CC2)CC1=O` (stereo not given), `Cc1ncc(C(=O)N2CC(C(=O)N3CCOCC3)C2)c(C)n1` is higher in “Percent Effect” value: -14.83% for the first, 106.6% for the second.

Going from `CC(C)COc1cncc(NC(CO)c2ccco2)n1` (stereo not given) to `CC(C)c1nc2c(n1C)CCN(CCCc1nc3ccccc3o1)C2`, the “Percent Effect” value rises from -5.064% to -2.699%.

Compared with `CC(C1CCN(Cc2ccccc2OC(F)F)CC1)N1CCOCC1` (stereo not given), `NC(=O)Cn1ccnc1C1CCCN(Cc2ccccc2OC(F)F)C1` (stereo not given) is lower in “Percent Effect” value: 23.13% for the first, -1.119% for the second.

Going from `CCN(CC(=O)NC)C(=O)c1cc(-c2cccc(Cl)c2)no1` to `CCCn1nc(-c2nc(Cc3ccc(OC)cc3)no2)ccc1=O`, the “Percent Effect” value falls from -2.874% to -20.77%.

First: CNS(=O)(=O)c1ccc(CN2CCCN(CC(C)C)CC2)cc1
Second: COc1ccc(CN2CCc3nnc(COCCN(C)C)n3CC2)cc1.O=C(O)C(F)(F)F.O=C(O)C(F)(F)F
The “Percent Effect” value of the first is lower: 8.265% for the first, 131% for the second.

First: Nc1cccc(-c2cccc3ccnn23)n1
Second: O=C(N[C@H]1CC[C@H](O)CC1)c1ccc2nc(-c3ccc(F)cc3)cn2c1
The “Percent Effect” value of the first is higher: 9.414% for the first, -4.798% for the second.

First: O=C1CC2(CCN(C(=O)c3ccc4c(c3)CCCO4)C2)C(=O)N1 (stereo not given)
Second: CCN1CC(=O)NCC12CCN(C(=O)c1ccco1)C2.O=C(O)C(F)(F)F (stereo not given)
The “Percent Effect” value of the first is higher: -2.87% for the first, -12.24% for the second.

First: Cc1ccsc1-c1nc(CN(C)Cc2noc(C(C)C)n2)c(C)o1
Second: CC(C)c1nnc2ccc(N3CCC(C(=O)Nc4nccs4)CC3)nn12
The “Percent Effect” value of the first is lower: 10.67% for the first, 11.38% for the second.

Compared with `COc1ccc(CNC(=O)Nc2ccc(CN3CCOC3=O)cc2)cc1`, `COc1ccc(NC(=O)Nc2c(O)c3ccccc3oc2=O)cc1` is higher in “Percent Effect” value: 12.97% for the first, 106% for the second.

Compared with `CCn1ncnc1CN(C/C=C/c1ccccc1)CCOC`, `CCc1ncc2c(n1)CN(CCCOc1ccc(C#N)cc1)CC2` is lower in “Percent Effect” value: 8.107% for the first, -6.685% for the second.

Compared with `CC(C)(C)CCN1CCN(Cn2nccc2-c2cccnc2)CC1`, `Cn1cc(-c2nc(CN3CCN(CCO)CC3)cs2)cn1` is higher in “Percent Effect” value: -19.45% for the first, -9.549% for the second.

Compared with `CCc1nc(C)ncc1C(=O)N1CCCC(n2nc(C)nc2C)C1` (stereo not given), `Cc1ncc(C(=O)N2CC(C(=O)N3CCCCCC3)C2)c(C)n1` is higher in “Percent Effect” value: -5.056% for the first, 132.1% for the second.

Compared with `Cc1ncc(C(=O)N2C[C@H]3CC[C@@H]2CN(S(=O)(=O)N(C)C)C3)c(C)n1`, `Cc1ncc(C(=O)N2CCC(C(=O)NC3CCCC3)C2)c(C)n1` (stereo not given) is higher in “Percent Effect” value: 4.102% for the first, 133.9% for the second.

Going from `Cc1ncc(C(=O)N2C[C@H](CO)C[C@H](CN3CCOCC3)C2)c(=O)[nH]1` to `Cc1cnc(N2CC(C(=O)N3CCOCC3)C3(CCOCC3)C2)nc1` (stereo not given), the “Percent Effect” value rises from -13.12% to -3.796%.

Compared with `Cc1nc(N2CCCCC2)ncc1C(=O)N1CC(C)(C)[C@@](C)(O)C1`, `CC(=O)N1CC[C@H]2OCC[C@@]2(C(=O)NCc2cnc(C)cn2)C1` is higher in “Percent Effect” value: 13.78% for the first, 98.12% for the second.

Compared with `O=C(NCc1ccco1)[C@@]12CCO[C@@H]1CCN(Cc1nccs1)C2`, `CC(=O)N1CC[C@H]2OCC[C@@]2(C(=O)NCc2ccco2)C1` is higher in “Percent Effect” value: -2.827% for the first, 16.6% for the second.

First: Cc1ccnc(OC[C@@]23CCO[C@@H]2CCN(c2ncccn2)C3)n1.O=C(O)C(F)(F)F
Second: O=C(NCc1ccco1)[C@@]12CCO[C@@H]1CCN(c1ncccn1)C2.O=C(O)C(F)(F)F
The “Percent Effect” value of the first is lower: -11.59% for the first, -9.525% for the second.

First: O=C(NCc1ccccn1)[C@@]12CCO[C@@H]1CCN(c1ncccn1)C2
Second: Cc1cnc(CNC(=O)[C@@]23CCO[C@@H]2CCN(c2ncccn2)C3)cn1
The “Percent Effect” value of the first is lower: 99.07% for the first, 105.8% for the second.

Going from `O=C(NCc1ccco1)[C@@]12CCO[C@@H]1CCN(CCN1CCCC1)C2` to `O=C(O)C(F)(F)F.O=C(c1cscn1)N1CCc2ncc(CN3CCCC3)n2CC1`, the “Percent Effect” value falls from -0.5732% to -30.66%.

Going from `CCN1CCN(C[C@@H]2CN(c3ncccc3C(F)(F)F)C[C@@H]2CO)CC1` to `CCN1CCn2c(C)cnc2C12CCN(C(=O)c1ccc(Cl)cc1)CC2.O=C(O)C(F)(F)F`, the “Percent Effect” value falls from -2.806% to -23.96%.

First: CCN1CC[C@@]2(C(=O)N(C)C)CCN(C(=O)Cc3ccccc3)CC[C@@H]12.O=C(O)C(F)(F)F
Second: CCN1CCn2c(C)cnc2C12CCN(C(=O)Cc1ccccc1)CC2.O=C(O)C(F)(F)F.O=C(O)C(F)(F)F
The “Percent Effect” value of the first is lower: 0.7047% for the first, 97.89% for the second.

Compared with `CCN1CCn2c(C)cnc2C12CCN(C(=O)c1cscn1)CC2.O=C(O)C(F)(F)F.O=C(O)C(F)(F)F`, `CCN1CCn2c(C)cnc2C12CCN(C(=O)c1ccco1)CC2.O=C(O)C(F)(F)F.O=C(O)C(F)(F)F` is lower in “Percent Effect” value: 113.9% for the first, 97.51% for the second.

First: CCN1CCn2c(C)cnc2C12CCN(C(=O)COC)CC2.O=C(O)C(F)(F)F.O=C(O)C(F)(F)F
Second: CC(C)N(C)Cc1nnc2n1CCN(CC1CC1)CC2.O=C(O)C(F)(F)F.O=C(O)C(F)(F)F
The “Percent Effect” value of the first is higher: 77.99% for the first, 9.045% for the second.

Compared with `CCN(C)c1ncnc2c1CCN(C(=O)COC)CC2.O=C(O)C(F)(F)F`, `CN(C)C(=O)COCc1nnc2n1CCN(Cc1ccoc1)C2.O=C(O)C(F)(F)F` is higher in “Percent Effect” value: -4.529% for the first, -2.89% for the second.

Compared with `CCC1CN(Cc2c(O)ccc3oc4c(c23)CCCC4)CCO1` (stereo not given), `CN(C)CCOCc1nnc2n1CCN(Cc1ccc(F)cc1)CC2.O=C(O)C(F)(F)F.O=C(O)C(F)(F)F` is higher in “Percent Effect” value: -8.053% for the first, 109.9% for the second.

First: Cc1ccc(C(C)(O)CNC(=O)c2scnc2C)o1 (stereo not given)
Second: COCc1nnc2n1CCN(Cc1ccoc1)C2.O=C(O)C(F)(F)F
The “Percent Effect” value of the first is lower: -6.969% for the first, -3.646% for the second.

First: CC(C)c1ccc(C(O)Cn2c(=O)c(C#N)cn(C3CC3)c2=O)cc1 (stereo not given)
Second: CC(C)N(C)Cc1nnc2n1CCN(Cc1ccncc1)CC2.O=C(O)C(F)(F)F.O=C(O)C(F)(F)F.O=C(O)C(F)(F)F
The “Percent Effect” value of the first is higher: -1.509% for the first, -8.532% for the second.

Going from `O=C(O)C(F)(F)F.O=C(O)C(F)(F)F.c1cncc(COCc2nnc3n2CCN(CC2CC2)C3)c1` to `CN(C)CCOCc1nnc2n1CCN(CC1CC1)CC2.O=C(O)C(F)(F)F.O=C(O)C(F)(F)F`, the “Percent Effect” value rises from -1.478% to 103.3%.

First: CN(C)CCOCc1nnc2n1CCN(Cc1ccoc1)CC2.O=C(O)C(F)(F)F.O=C(O)C(F)(F)F
Second: CN(C)CCOCc1nnc2n1CCN(Cc1ccsc1)C2.O=C(O)C(F)(F)F.O=C(O)C(F)(F)F
The “Percent Effect” value of the first is higher: 88.27% for the first, -13.86% for the second.
